We go through 13 compounds from PubChem BioAssay (Tox21).

Unmarked numbers belong to inactive results. Results filed as inconclusive are left out. Activity calls are given as the source filed them. Unless noted, calls come from the whole dose curve; as a rule, active = well fitted curve in the direction sought with a large enough effect in the repeat runs; inconclusive = weak or mixed curves; inactive = no such curve, though single readings can be large; an effect the other way counts as inactive or inconclusive.

Experiment [1] deals with Luciferin 4-monooxygenase (Photinus pyralis) (UniProt P08659). Description: qHTS assay to identify small molecule inhibitors of firefly luciferase (AID 1224835). Note: nearly all actives have a fitted effect of over 25% in size. The gist of the method: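 Biochemical qHTS: compounds run as interplate titrations against purified firefly enzyme, with D-luciferin and ATP each at its KM concentration. Light output recorded by CCD imaging.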
(In general: Quantitative high-throughput screening tests each substance at several concentrations.)

Experiment [2] is described as follows: qHTS assay to identify small molecule agonists of the constitutive androstane receptor (CAR) signaling pathway - cell viability counter screen (AID 1224836). Note: nearly all actives have a fitted effect of over 45% in size. The gist of the method:
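Multiplexed viability check: HepG2-CYP2B6-hCAR cells, 15-point compound dosing, 0.75 uM PK11195 final, 23 h at 37 C, CellTiter-Fluor fluorescence.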

A short description of experiment [3]: qHTS assay to identify small molecule antagonists of the constitutive androstane receptor (CAR) signaling pathway - cell viability counter screen (AID 1224837). Note: nearly all actives have a fitted effect of over 45% in size. The gist of the method:
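Fluorescence from CellTiter-Fluor served as the viability signal. Human hepatoma HepG2 cells stably bearing hCAR and CYP2B6-2.2kb received compound plus CITCO (50 nM final) for 23 hr.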

A short description of experiment [4]: qHTS assay to identify small molecule antagonists of the estrogen related receptor signaling pathway with the pleiotropic PPARgamma coactivator (PGC) from Tox21 10K library - cell viability counter screen (AID 1224840; active = well fitted cell-killing curve with a large enough effect in the repeat runs, not every such curve was filed as active; note: nearly all actives have a fitted effect of over 40% in size). The gist of the method:
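Compounds in DMSO, alongside positive and negative controls, were pinned onto PGC/ERR cells (2,000 per well). Exposure lasted 17.5 hours at 37 C, followed by a 30-minute CellTiter-Fluor incubation and fluorescence reading.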

Experiment [5] has as its target Thyrotropin receptor (Homo sapiens) (UniProt P16473). Description: qHTS assay to identify small molecule agonists of the thyroid stimulating hormone receptor (TSHR) signaling pathway (AID 1224843; calls by dose curve; note: nearly all actives have a fitted effect of over 45% in size). The essentials: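 TSHR-HEK293 cells in agonist mode, 30 min room-temperature step, then cAMP measured by competitive HTRF (cAMP-d2 with anti-cAMP cryptate) after 1 h at room temperature. Tested at 15 concentrations in triplicate.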

Experiment [6] can be described thus: qHTS assay to identify small molecule agonists of the hypoxia (HIF-1) signaling pathway - cell viability counter screen (AID 1224844; calls by dose curve; note: nearly all actives have a fitted effect of over 50% in size; note: potency is the fitted concentration of half-maximal effect). The gist of the method: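 Luminescent ATP content (CellTiter-Glo, 30 min, room temperature) served as the viability measure in HRE-bla ME-180 cells exposed to compounds for 17 hrs in low-serum medium (0.5% dialyzed FBS).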
Experiment [7] is described as follows: qHTS assay to identify small molecule agonists of H2AX (AID 1224845; active = well fitted activation curve with a large enough effect in the signal ratio in the repeat runs, not every such curve was filed as active; the % refers to the signal ratio). The gist of the method:
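Wild-type CHO-K1 cells, plated overnight, exposed 3hr at 37C to 15 concentrations (0.76% DMSO final). Lysed, then HTRF anti-pH2AX (S139) cryptate and anti-H2AX-d2 antibodies, 24 hr room temperature; 665/620 nm emission read.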

Experiment [8] can be described thus: qHTS assay to identify small molecule agonists of the hypoxia (HIF-1) signaling pathway (AID 1224846; active = well fitted activation curve with a large enough effect in the signal ratio in the repeat runs, not every such curve was filed as active; the % refers to the signal ratio). The essentials:
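Measured by blue/green FRET after loading CCF4-AM: beta-lactamase expressed from a hypoxia response element in ME-180 cells. Test agents were delivered in DMSO and left 17 hrs; cells had been plated 5 hrs earlier in low-serum (0.5% dialyzed FBS) medium.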

A short description of experiment [9]: qHTS assay to identify small molecule agonists of H2AX - cell viability counter screen (AID 1224847; calls by dose curve; note: nearly all actives have a fitted effect of over 30% in size; note: potency is the fitted concentration of half-maximal effect). The essentials: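 After overnight plating of 1000 CHO-K1 cells per well, a 15-concentration compound series was applied for 3 hr at 37C. Luminescence from CellTiter-Glo, read following 30 min at room temperature, reflected cell viability.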
Experiment [10] can be described thus: qHTS RealTime-Glo MT Cell Viability Assay in HepG2 cells - 24 hour (AID 1224867). Note: nearly all actives have a fitted effect of over 50% in size. The essentials: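 Cell number in HepG2 cultures estimated from NanoLuc luminescence generated by metabolic reduction of a prosubstrate by living cells. The homogeneous, nonlytic format allowed repeated reads at 0, 8, 16, 24, 32 and 40 h of compound exposure.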
Experiment [11] is described as follows: qHTS RealTime-Glo MT Cell Viability Assay in HEK293 cells - 32 hour (AID 1224868). Note: nearly all actives have a fitted effect of over 50% in size. Note: potency is the fitted concentration of half-maximal effect. The essentials: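 Homogeneous bioluminescent viability format in HEK293 cells (600 cells/well). Following 5 h at 37 C/5% CO2, 23 nL compound was pintooled; the signal was measured repeatedly during 40 h incubation.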
Experiment [12] is described as follows: A CellTox Green Cytotoxicity Assay to monitor cytotoxicity in HEK293 cells - 0 hour (AID 1224869). Note: nearly all actives have a fitted effect of over 50% in size. The gist of the method:
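Each value comes from one timepoint of a single continuous run in which HEK293 cells with CellTox Green were exposed to compound for up to 40 h at 37 C, dye fluorescence rising with cell death.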

Experiment [13] has as its target Nuclear receptor subfamily 1 group I member 3 (Homo sapiens) (UniProt Q14994). Description: qHTS assay to identify small molecule agonists of the constitutive androstane receptor (CAR) signaling pathway (AID 1224839).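 Note: HepG2 cells stably carrying human CAR and a CYP2B6 luciferase reporter; nearly all actives have a fitted effect of over 15% in size.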 The gist of the method:
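Using human hepatoma HepG2 cells engineered with hCAR and a CYP2B6-2.2kb reporter, 15-concentration compound series were incubated 24 h alongside PK11195 at 0.75 uM final, with luminescence quantified afterwards.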

The target is the same in experiment [14]. Description: qHTS assay to identify small molecule antagonists of the constitutive androstane receptor (CAR) signaling pathway (AID 1224838).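 Note: HepG2 cells stably expressing hCAR with CYP2B6 luciferase reporter stimulated by CITCO; nearly all actives have a fitted effect of over 40% in size.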 Note: potency is the fitted concentration of half-maximal effect. The gist of the method: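 Quantitative HTS in double-stable HepG2-CYP2B6-hCAR cells. After 4 h plating, cells get compound (15 concentrations) and CITCO at 50 nM final, incubate 24 h at 37 C, then ONE-Glo luminescence is read.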

The nature of experiment [15]: qHTS assay to identify small molecule antagonists of the estrogen related receptor signaling pathway with the pleiotropic PPARgamma coactivator (PGC) from Tox21 10K library (AID 1224841; call rule not given here). The essentials:
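Compound exposure ran 18 hours at 37 C in PGC/ERR cells (2,000/well) that had first rested 6 hours in a 37 C/5% CO2 incubator. Luciferase activity was then detected with One-Glo after a 30-minute room-temperature step.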

Experiment [16] is described as follows: qHTS assay to identify small molecule agonists of the estrogen related receptor signaling pathway with the pleiotropic PPARgamma coactivator (PGC) from Tox21 10K library (AID 1224842). Note: nearly all actives have a fitted effect of over 15% in size. The gist of the method: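 PGC/ERR reporter cell line, 2,000 cells per well, incubated 6 h at 37 C before 23 nL compound in DMSO was added. After 18 h at 37 C, One-Glo luminescence read following 30 min at room temperature.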

Experiment [17] can be described thus: qHTS assay to identify small molecule antagonists of the estrogen related receptor (ERR) signaling pathway from Tox21 library (AID 1224848). Note: nearly all actives have a fitted effect of over 50% in size. Note: potency is the fitted concentration of half-maximal effect. The gist of the method:
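ERR reporter cell line (from NTP) seeded 2,000 cells/well, rested 6 h at 37 C/5% CO2, then pin-dosed with compounds in DMSO. After 18 h at 37 C, ONE-Glo added; luminescence read after 30 min at room temperature.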

A short description of experiment [18]: qHTS assay to identify small molecule agonists of the estrogen related receptor (ERR) signaling pathway from Tox21 library (AID 1224849; calls by dose curve; note: nearly all actives have a fitted effect of over 15% in size). Conditions: ERR reporter cell line, ONE-Glo luciferase, 18 h; at 92.4 µM (top of the series) unless noted. The essentials: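 We plated ERR reporter cells, waited 6 h, added compounds in DMSO by pin tool and incubated them 18 h at 37 C. ONE-Glo was then added and luminescence read after 30 min.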
% is set by controls: 0 for no effect and ±100 for the full control effect.

Luciferin 4-monooxygenase (Photinus pyralis), sequence (P08659 whole entry, looked up): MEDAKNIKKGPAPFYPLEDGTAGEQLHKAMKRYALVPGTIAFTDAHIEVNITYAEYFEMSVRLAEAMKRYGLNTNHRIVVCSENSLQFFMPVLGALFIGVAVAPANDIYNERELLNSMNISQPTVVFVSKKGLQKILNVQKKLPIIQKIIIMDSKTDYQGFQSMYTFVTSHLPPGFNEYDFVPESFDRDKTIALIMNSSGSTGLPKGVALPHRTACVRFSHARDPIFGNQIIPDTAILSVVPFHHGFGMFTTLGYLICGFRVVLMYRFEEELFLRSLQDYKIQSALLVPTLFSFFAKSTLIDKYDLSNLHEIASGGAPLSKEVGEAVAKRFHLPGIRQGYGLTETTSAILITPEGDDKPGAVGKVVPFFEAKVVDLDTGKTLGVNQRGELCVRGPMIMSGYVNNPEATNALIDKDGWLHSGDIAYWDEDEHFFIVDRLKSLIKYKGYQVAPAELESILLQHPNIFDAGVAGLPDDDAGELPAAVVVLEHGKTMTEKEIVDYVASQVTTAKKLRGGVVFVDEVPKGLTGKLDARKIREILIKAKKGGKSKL
Thyrotropin receptor (Homo sapiens), sequence (P16473 whole entry, looked up): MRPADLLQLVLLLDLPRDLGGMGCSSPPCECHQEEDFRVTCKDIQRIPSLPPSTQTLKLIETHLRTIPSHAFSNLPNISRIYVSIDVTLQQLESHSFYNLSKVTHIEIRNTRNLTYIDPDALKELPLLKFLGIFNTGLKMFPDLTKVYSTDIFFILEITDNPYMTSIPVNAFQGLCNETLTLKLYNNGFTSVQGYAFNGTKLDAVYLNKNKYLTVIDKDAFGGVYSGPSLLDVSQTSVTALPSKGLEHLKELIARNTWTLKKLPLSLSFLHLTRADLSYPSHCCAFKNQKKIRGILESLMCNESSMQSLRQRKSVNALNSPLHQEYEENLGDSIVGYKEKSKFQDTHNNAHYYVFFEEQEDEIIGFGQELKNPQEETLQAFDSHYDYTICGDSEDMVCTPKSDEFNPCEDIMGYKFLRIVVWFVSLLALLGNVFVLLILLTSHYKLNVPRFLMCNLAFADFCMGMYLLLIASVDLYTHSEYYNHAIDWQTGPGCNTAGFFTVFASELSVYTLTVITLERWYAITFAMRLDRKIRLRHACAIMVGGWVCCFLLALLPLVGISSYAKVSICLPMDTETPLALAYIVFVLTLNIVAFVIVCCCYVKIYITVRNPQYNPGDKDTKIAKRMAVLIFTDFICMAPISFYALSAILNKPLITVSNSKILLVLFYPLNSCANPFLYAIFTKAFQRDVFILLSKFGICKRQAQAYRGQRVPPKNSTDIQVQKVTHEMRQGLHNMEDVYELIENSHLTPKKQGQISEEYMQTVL
Nuclear receptor subfamily 1 group I member 3 (Homo sapiens), sequence (Q14994 whole entry, looked up): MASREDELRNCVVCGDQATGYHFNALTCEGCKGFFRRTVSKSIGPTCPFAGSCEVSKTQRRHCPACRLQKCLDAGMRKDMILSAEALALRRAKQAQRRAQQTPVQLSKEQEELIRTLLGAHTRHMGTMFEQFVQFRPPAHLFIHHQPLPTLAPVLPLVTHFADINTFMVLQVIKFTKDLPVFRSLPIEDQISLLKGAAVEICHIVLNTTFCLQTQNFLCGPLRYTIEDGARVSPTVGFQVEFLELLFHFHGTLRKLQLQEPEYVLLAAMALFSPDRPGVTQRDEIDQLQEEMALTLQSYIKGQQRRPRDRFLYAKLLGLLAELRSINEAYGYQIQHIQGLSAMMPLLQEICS

Take `CCOCCn1c(C2CCN(CCc3ccc(C(C)(C)C(=O)O)cc3)CC2)nc2ccccc21`: the Potency result in experiment [1], in experiment [2], in [3], in experiment [4], in [5] and in experiment [6] was “inactive” throughout. Besides, the Potency result in [7], in [9], in [10], in [11] and in [12] was “inactive” each time. In [8], the outcome was inactive.

Regarding `CC(=O)[C@H]1CC[C@H]2[C@@H]3C=CC4=CC(=O)CC[C@@]4(C)[C@@H]3CC[C@]12C`, the Potency result in [1], in [2], in [3], in [13], in experiment [5] and in [6] was “inactive” in each case. Moreover, the Potency entry in [7], in experiment [10] and in experiment [12] was “inactive” throughout. Also, the result in experiment [8] was inactive.

Turning to `C=CC(C)(C)CC(=O)OC`, the Potency result in [1], in [13], in [5], in experiment [9], in experiment [10] and in experiment [12] was “inactive” throughout. The Potency in experiment [14] was 15.4 µM (active); in experiment [6], 12.3 µM (active); in [11] it was 1.38 µM (active). Further, the outcome in experiment [8] was inactive.

Consider `C(=C\c1ccccc1)/CN1CCN(C(c2ccccc2)c2ccccc2)CC1`, for which the Potency result in experiment [2], in [3], in [13], in experiment [4], in [5] and in [6] was “inactive” throughout. Moreover, the Potency result in experiment [10] and in [12] was “inactive” throughout.

For the compound `CCCCCCOC(=O)C(C)C`, the Potency entry in experiment [1], in experiment [2], in [3], in experiment [4], in experiment [15] and in experiment [16] was “inactive” throughout. Besides, the Potency result in experiment [5], in [6], in experiment [7], in [9], in [17] and in experiment [10] was “inactive” throughout. Besides, the Potency entry in experiment [11] was “inactive”. Moreover, in [8], the compound was called inactive. In experiment [18], the activity change, positive = activation is 7.77%.

For `CCOC(=O)[C@@H](C)Oc1ccc(Oc2nc3ccc(Cl)cc3o2)cc1`, the Potency entry in [2], in [3], in experiment [14], in experiment [4], in experiment [15] and in experiment [6] was “inactive” each time. Further, the Potency result in experiment [7] and in [12] was “inactive” each time. Further, the Potency in experiment [17] was 48.6 µM (active); in experiment [11], 21.9 µM (active). Also, in experiment [18], the activity change, positive = activation was -39.1%.

As for `Fc1ccccc1[C@@H](F)COC1CCC(Nc2ncnc3[nH]ncc23)CC1` (stereo partly specified), the Potency result in [1], in experiment [14], in experiment [13], in experiment [5], in experiment [6] and in [7] was “inactive” each time. Moreover, the Potency entry in experiment [10] and in experiment [12] was “inactive” throughout. In addition, the compound was called inactive in experiment [8]. The Potency in [9] is 101 µM (active); in experiment [11], 21.9 µM (active).

Consider `C=C(C)C(=O)OCCOC(=O)CC(C)=O`, for which the Potency entry in [1], in [2], in experiment [3], in [4], in experiment [5] and in [6] was “inactive” each time. In addition, the Potency entry in experiment [7], in experiment [9], in experiment [10], in experiment [11] and in [12] was “inactive” in each case. The compound was classed as inactive in [8].

As for `Cc1oc(C)c(C(=O)Nc2ccccc2)c1C`, the Potency entry in [2], in experiment [3], in [4], in [16], in experiment [6] and in [7] was “inactive” each time. Besides, the Potency result in [10] and in experiment [12] was “inactive” each time. In [8], the compound was classed as inactive. For the same compound, the Potency in experiment [17] was 17.2 µM (active); in experiment [11] it was 24.5 µM (active).

As to `O=C(O)c1cccnc1C(=O)O`, the Potency result in experiment [1], in experiment [2], in experiment [3], in experiment [4], in [5] and in experiment [6] was “inactive” each time. Further, the Potency result in experiment [7], in experiment [9], in experiment [10], in experiment [11] and in [12] was “inactive” in each case.

On to `CCOC(=O)N1CCC(n2c(=O)[nH]c3cc(Cl)ccc32)CC1`, for which the Potency result in experiment [1], in [2], in [3], in [13], in [5] and in [6] was “inactive” in each case. Further, the Potency entry in experiment [10] and in experiment [12] was “inactive” in each case. The call in experiment [8] was inactive.

In the case of `O=C(CCCCCCC(=O)Nc1ccccc1)NO`, the Potency entry in experiment [1], in experiment [13], in experiment [4], in experiment [5], in experiment [7] and in [12] was “inactive” in each case. The Potency in experiment [14] is 3.76 µM (active); in experiment [6], 1.69 µM (active); in [11], 2.39 µM (active). The outcome in experiment [8] was inactive.

With `CC1C2CC(CC2C2CCCC(O)C2)C1(C)C` (stereo unspecified), the Potency result in experiment [1], in experiment [2], in [3], in experiment [10] and in [11] was “inactive” throughout. In addition, in experiment [9], the Potency is 89.8 µM (active).
